Experimental data: PubChem BioAssay AID1159580 (chemical genetic matrix, 2015)
Values joined by “and” are separate entries in the source; they are usually repeats but may differ in a detail not shown here. Equal entries are not always repeated. Among all 5,500 compounds or so, about 2,000 (36%) were called active. Not shown: some 18% with an inconclusive outcome. No stated cut-off is given here; in the data, active means normalized growth mostly below about 0.91 (no sharp cut-off); inconclusive means no clear call, values can overlap the other calls; inactive means mostly above about 0.92. The list shows a part of the results.

Assay: chemical genetic growth profiling, strain panel (AID 1159580);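 further: tested at 20 µM; growth read once vehicle control cultures reached saturation at 30 °C; 1 = growth at the plate median or of vehicle wells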
Conditions: S. cerevisiae deletion strains, growth OD

Measured: normalized growth

CN[C@@H]1C(O)[C@@H](O[C@@H]2[C@@H](O)[C@H](O[C@H]3OC(CN)=CC[C@H]3N)[C@@H](N)C[C@H]2N)OC[C@]1(C)O (some centres undefined)
active: locus YGR252W, strain gcn5, stronger effect = lower value 0.651 | locus YJR043C, strain POL32, stronger effect = lower value 1.2 [resistant]
inactive: locus YAL013W, strain DEP1, stronger effect = lower value 1.02 | locus YAL021C, strain ccr4, stronger effect = lower value 1.01 | locus YAL026C, strain drs2, stronger effect = lower value 0.99 | locus YAL030W, strain snc1, stronger effect = lower value 1.01 | locus YBL061C, strain skt5, stronger effect = lower value 1.01 | locus YBR009C, strain hhf1, stronger effect = lower value 0.968 | locus YBR021W, strain FUR4, stronger effect = lower value 1.02 | locus YBR023C, strain chs3, stronger effect = lower value 1.01 | locus YBR171W, strain sec66, stronger effect = lower value 1.02 | locus YBR229C, strain ROT2, stronger effect = lower value 1.02 | locus YBR231C, strain swc5, stronger effect = lower value 1.02 | locus YBR279W, strain paf1, stronger effect = lower value 1 | locus YCL011C, strain gbp2, stronger effect = lower value 1 | locus YCL016C, strain dcc1, stronger effect = lower value 0.997 | locus YCL029C, strain bik1, stronger effect = lower value 0.997 | locus YCL061C, strain MRC1, stronger effect = lower value 1.03 | locus YCL069W, strain vba3, stronger effect = lower value 1.01 | locus YCR088W, strain abp1, stronger effect = lower value 1.01 | locus YDL005C, strain med2, stronger effect = lower value 1.01 | locus YDL035C, strain GPR1, stronger effect = lower value 1.02 | locus YDL040C, strain nat1, stronger effect = lower value 1.01 | locus YDL074C, strain BRE1, stronger effect = lower value 1.08 | locus YDL101C, strain DUN1, stronger effect = lower value 1.04 | locus YDL134C, strain PPH21, stronger effect = lower value 1.02 | locus YDL185W, strain tfp1, stronger effect = lower value 1 | locus YDL192W, strain arf1, stronger effect = lower value 0.995 | locus YDR001C, strain nth1, stronger effect = lower value 1.02 | locus YDR069C, strain doa4, stronger effect = lower value 1.02 | locus YDR101C, strain arx1, stronger effect = lower value 0.987 | locus YDR137W, strain rgp1, stronger effect = lower value 0.998 | locus YDR150W, strain NUM1, stronger effect = lower value 1.02 | locus YDR159W, strain sac3, stronger effect = lower value 0.989 | locus YDR162C, strain NBP2, stronger effect = lower value 1.03 | locus YDR195W, strain ref2 1.03 | locus YDR297W, strain sur2, stronger effect = lower value 1.02 | locus YDR334W, strain swr1, stronger effect = lower value 1.02 | locus YDR335W, strain msn5, stronger effect = lower value 1.01 | locus YDR388W, stronger effect = lower value 0.985 | locus YDR392W, strain spt3, stronger effect = lower value 0.959 | locus YDR502C, strain sam2, stronger effect = lower value 1.01 | locus YEL003W, strain gim4, stronger effect = lower value 1.01 | locus YEL037C, strain rad23, stronger effect = lower value 1.02 | locus YEL061C, strain CIN8 (second series), stronger effect = lower value 1.02 | locus YEL061C, strain CIN8, stronger effect = lower value 1.07 | locus YER015W, strain faa2, stronger effect = lower value 1.02 | locus YER016W, strain bim1, stronger effect = lower value 0.979 | locus YER110C, stronger effect = lower value 0.96 | locus YER111C, strain swi4, stronger effect = lower value 1.02 | locus YER155C, strain BEM2 (second series), stronger effect = lower value 0.996 | locus YER155C, strain BEM2, stronger effect = lower value 1 | locus YER167W, strain BCK2, stronger effect = lower value 1.02 | locus YFR010W, strain ubp6, stronger effect = lower value 1.03 | locus YGL078C, strain dbp3, stronger effect = lower value 0.985 | locus YGL086W, strain mad1, stronger effect = lower value 0.994 | locus YGL167C, strain pmr1, stronger effect = lower value 1.02 | locus YGL173C, strain kem1, stronger effect = lower value 1.02 | locus YGL227W, strain vid30, stronger effect = lower value 1.02 | locus YGL240W, strain doc1, stronger effect = lower value 1.03 | locus YGL248W, strain PDE1, stronger effect = lower value 1.03 | locus YGL253W, strain hxk2, stronger effect = lower value 1 | locus YGR078C, strain PAC10, stronger effect = lower value 1.03 | locus YGR135W, strain pre9, stronger effect = lower value 1.01 | locus YGR229C, strain SMI1, stronger effect = lower value 1.05 | locus YHR013C, strain ard1, stronger effect = lower value 1.01 | locus YHR027C, strain rpn1, stronger effect = lower value 1 | locus YHR030C, strain SLT2, stronger effect = lower value 1 and 0.98 | locus YHR079C, strain IRE1 (second series), stronger effect = lower value 1 | locus YHR079C, strain IRE1, stronger effect = lower value 0.95 | locus YHR129C, strain ARP1, stronger effect = lower value 1.02 | locus YHR142W, strain chs7, stronger effect = lower value 1.02 | locus YHR200W, strain rpn10, stronger effect = lower value 1 | locus YIL066C, strain RNR3, stronger effect = lower value 1.02 | locus YIL073C, strain SPO22, stronger effect = lower value 1.03 | locus YIL125W, strain kgd1, stronger effect = lower value 1.01 | locus YIR030C, strain dcg1, stronger effect = lower value 0.995 | locus YJL092W, strain hpr5, stronger effect = lower value 1.02 | locus YJL095W, strain BCK1 (second series), stronger effect = lower value 1.01 | locus YJL095W, strain BCK1, stronger effect = lower value 1.06 and 0.978 | locus YJL115W, strain asf1, stronger effect = lower value 1.02 | locus YJL129C, strain trk1, stronger effect = lower value 1.02 | locus YJL134W, strain LCB3, stronger effect = lower value 1.02 | locus YJL154C, strain vps35, stronger effect = lower value 1.01 | locus YJL164C, strain tpk1, stronger effect = lower value 1.01 | locus YJL166W, strain qcr8, stronger effect = lower value 1.03 | locus YJL168C, strain set2, stronger effect = lower value 0.997 | locus YJL187C, strain SWE1 (second series), stronger effect = lower value 1.03 | locus YJR066W, strain TOR1, stronger effect = lower value 0.96
